Shown are actives, neighbours in structure and some others; about 1.3% of the full set was active somewhere.
USP2a inhib: qHTS Assay for Inhibitors of Ubiquitin-specific Protease USP2a; 0.1% of 60,000 active; Ubiquitin carboxyl-terminal hydrolase 2 (Homo sapiens), O75604; Potency, µM (highest dose often 38.3 µM), without a hit: at the highest dose activity change, negative = inhibition, actives largely listed as inhibitors; USP2a enzymatic assay, qHTS inhibition; note: potency is the fitted concentration of half-maximal effect; nearly all actives have a fitted effect of over 60% in size
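USP2 core (20nM final) preincubated 30 min RT with compound, then Ub-PLA2 20nM and NBD C6-HPC 20uM final added; buffer 20mM Tris-HCl pH 8.0, 2mM CaCl2. Fluorescence Ex 460/Em 535 read at 0 and 2.5 h; normalized to NEM.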
BRCT PPI red: qHTS Assay for Inhibitors of BRCT-Phosphoprotein Interaction (Red Fluorophore). BRCT-phosphopeptide binding, red fluorescence polarization. Potency, µM (top dose mostly 76.9 µM), for inactives: at the top dose activity change, negative = inhibition, actives largely listed as inhibitors. 0.03% of 75,000 active; note: % is set by controls: 0 for no effect and ±100 for the full control effect
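Rhodamine-labelled pBACH1 10-mer (100 nM) bound to BRCT domain (100 nM) at pH 7.3; compounds incubated 12 min room temperature, polarization read. Free peptide defines full inhibition; unlabelled decapeptide titrated as control.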
TsaE inh: qHTS Assay for Inhibitors of YjeE | purified YjeE enzyme, qHTS inhibition assay | Potency, µM | 0.05% of 71,000 active | AID 605, 2007
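Purified YjeE (10 uM) with BODIPY Texas Red-labeled ADP probe (2 uM); compounds pin-transferred, 15 min at room temperature. Binding inhibition read as decreased fluorescence polarization; ADP titration as control.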
BRCT PPI green: qHTS Assay for Inhibitors of BRCT-Phosphoprotein Interaction (Green Fluorophore); 0.05% of 75,000 active; BRCA1 BRCT-phosphopeptide binding, green fluorescence polarization; Potency, µM (highest dose often 76.9 µM), for inactives: at the highest dose activity change, negative = inhibition, usual class: inhibitors;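 note: potency is the fitted concentration of half-maximal effect; plate controls were peptide without protein for full effect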
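Fluorescence polarization: His-tagged BRCT (~35 kDa BRCA1 C-terminus, 250 nM) bound to 100 nM fluorescein-labeled phosphorylated 10-aa BACH1 peptide, pH 7.3 phosphate buffer with DTT and Tween 20. Compounds incubated 12 min at room temperature; inhibition read as lowered polarization.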
ERK AVP block: qHTS Assay for Inhibitors of the ERK Signaling Pathway using a Homogeneous Screening Assay; AID 995, 2007; HEK293-V1b, vasopressin-stimulated pERK AlphaScreen; Potency, µM (top dose mostly 57.5 µM), for the others: top-dose activity, negative = inhibition, most hits filed as inhibitors; 0.99% of 72,000 active; note: potency is the fitted concentration of half-maximal effect; % is set by controls: 0 for no effect and ±100 for the full control effect; nearly all actives have a fitted effect of over 55% in size
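Phosphorylated ERK1/2 detected via AlphaScreen bead proximity in lysates of V1b-expressing HEK293 cells given 25 nM vasopressin for 5 min after 30 min compound exposure (37 °C). AC50 from Hill equation; basal DMSO 0%, vasopressin 100%.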
DNA Pol III inh: qHTS Assay for Inhibitors of DNA Polymerase III Holoenzyme System | 0.25% of 71,000 active | reconstituted DNA polymerase III holoenzyme replication, biochemical | AID 603, 2007 | Potency, µM (top dose mostly 57.1 µM), for the others: at the highest dose activity change, negative = inhibition; note: potency is the fitted concentration of half-maximal effect; % is set by controls: 0 for no effect and ±100 for the full control effect
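Reconstituted *E. coli* holoenzyme (0.35 nM Pol III, 1 nM beta, 154 nM SSB, 2 nM primase) was preincubated with compound for 15 min at RT. Synthesis on 1.4 nM ssM13Gori ran 35 min, then was stopped with PicoGreen/EDTA and read as dsDNA fluorescence.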
Active calls of the source: *; i = inactive; ? = inconclusive; nt = not tested or not shown; [ ] = remark or other dose. Calls come from the whole dose curve; as a rule, active = well fitted curve in the direction sought with a large enough effect; inconclusive = small, poorly fitted or top-dose-only effect, or another doubt; inactive = no such curve, though single readings can be large; an effect the other way counts as inactive or inconclusive.

SMILES	USP2a inhib	BRCT PPI red	TsaE inh	BRCT PPI green	ERK AVP block	DNA Pol III inh
Cc1ccc(O)c(-c2cc(C(F)(F)C(F)F)[nH]n2)c1	7%	-1%	i	0%	-27%	0%
COCCn1c(=O)c(-c2cccs2)nc2cnc(Oc3ccc(OC)cc3)nc21	65%	-1%	i	2%	4%	-3%
C=CCNc1nc(NCc2ccco2)nc(OCC)n1	-1%	0%	i	-1%	25µM*	-4%
CCOC(=O)C1CCN(c2c(NCc3ccc(C(=O)O)cc3)c(=O)c2=O)CC1	nt	-1%	i	-1%	nt	-4%
CC(=O)N1CCN(c2ccc(NCc3ccc4c(c3)OCO4)cc2)CC1	6%	-1%	i	0%	-18%	-5%
CC[C@](N)(C(=O)O)C(C)C	nt	-1%[15.4 µM]	i	-1%[15.4 µM]	4%[11.5 µM]	8%[11.4 µM]
CCCn1c(NC(=O)c2ccc(Cl)c(S(=O)(=O)N3CCCC3)c2)nc2ccccc21	24%	2%	i	2%	3.2µM*	1%
COc1ccc(C2=NOC(C(=O)Nc3ccc(C(C)=O)cc3)C2)cc1OC (centres undefined)	18%	-2%	i	2%	-1%	0%
CN(C)CCNC(=O)c1ccc(-n2c(=O)c(=O)[nH]c3ccccc32)cc1	nt	-3%	nt	-4%	nt	nt
O=C(NCc1nc2ccccc2[nH]1)c1ccc(Cl)c(S(=O)(=O)N2CCCC2)c1	25%	-4%	i	0%	-24%	-4%
COc1ccc(Oc2cn[nH]c2-c2ccc(O)cc2O)cc1	5%	-1%	i	0%	-12%	2%
CN1CCc2c(sc3c2C(=O)NC(c2ccco2)N3)C1 (centres undefined)	9%	-5%	i	11%	?	-8%
CCOC(=O)N1CCN(C(=O)C2COc3ccccc3O2)CC1 (centres undefined)	8%	1%	i	-2%	-11%	6%
Cc1cc(C)c2cc(CN(CCO)C(=O)Nc3ccc(Cl)cc3)c(=O)[nH]c2c1	37%	-2%	i	2%	32µM*	-2%
CCOc1ccc2nc(NC(=O)COC)sc2c1	4%	-1%	i	-2%	-10%	-1%
O=C(c1ccc(F)cc1)c1cn[nH]c1-c1ccccc1O	-4%	1%	i	-2%	-13%	-8%
CCn1c2ccccc2c2nnc(SCC(=O)c3ccccc3)nc21	3%	0%	i	-1%	20µM*	0%
CC(C)(C)c1ccc(S(=O)(=O)/C=C\C#N)cc1	1%	-3%	?	-1%	32µM*	-8%
CCOC(=O)CNC(=O)CSc1ncnc2c1cnn2-c1ccc(C)cc1	5%	1%	i	1%	7.9µM*	-3%
COc1ccccc1OCCCn1c(=O)oc2ccc(C)cc21	-7%	-2%	i	-2%	13%	-1%
OCC(CO)(CO)N=Cc1cc(Br)ccc1O	-9%	1%	i	0%	13%	-2%
COc1cccc(-c2cncnc2NCc2ccccc2)c1	4%	-1%	i	3%	20µM*	-4%
Cc1cc(Nc2ccc(O)cc2)ccc1N	nt	-4%	100µM*	-1%	-18%	-7%
COc1ccc2c(c1)[C@]1(C)CCC[C@](C)(CO)[C@@H]1CC2	nt	nt	i	nt	nt	2%
N#Cc1c(-c2ccco2)cc(-c2cccnc2)nc1N	-77%	?	i	?	?	32µM*
SMILES	USP2a inhib	BRCT PPI red	TsaE inh	BRCT PPI green	ERK AVP block	DNA Pol III inh
CCOC(=O)N1CCC(=C2c3ccc(Cl)cc3CCc3cccnc32)CC1	61%	-3%	i	-2%	20µM*	-3%
Clc1nc(NCCc2ccccc2)c2ncn(-c3ccccc3)c2n1	nt	nt	i	nt	nt	-7%[11.4 µM]
Cc1ccc2nc(NC(=O)CN(C)S(=O)(=O)c3ccc(Br)s3)sc2c1	47%	-2%	i	-2%	4µM*	1%
Oc1cc(CN2COc3ccccc32)c(O)cc1CNC1CCCCC1	nt	-1%[15.4 µM]	i	-2%[15.4 µM]	5%[11.5 µM]	-9%[11.4 µM]
COc1ccc(C2=NOC(C(=O)Nc3cc(Br)ccc3O)C2)cc1OC (centres undefined)	2%	2%	i	2%	10µM*	3%
COc1ccc(C(=O)c2cn[nH]c2-c2cc(Cl)ccc2O)cc1	24%	0%	i	0%	40µM*	-2%
O=c1c(-c2cccs2)nc2cnc(N3CCNCC3)nc2n1Cc1cccs1	73%	0%	i	2%	-7%	7.9µM*
CCOC(=O)CNC(=O)CSc1ncnc2c1cnn2-c1ccccc1	nt	0%	i	1%	-11%	-4%
C[C@@]12C[C@H](O)[C@@H]3[C@H](CCC4=CC(=O)CC[C@]43C)[C@H]1CC[C@@H]2c1csc(N)n1	nt	0%[15.4 µM]	i	0%[15.4 µM]	0%[11.5 µM]	-12%[11.4 µM]
N#C/C(=C1/CCCCCN1)c1nc2ccccc2[nH]1	-7%	0%	i	1%	16%	-1%
NC(=S)NCCC[C@@H](N)C(=O)O	-6%	-3%	i	-3%	35%	3%
CCc1ccc(S(=O)(=O)Nc2ccc(O)c(C(=O)O)c2)cc1	nt	0%	nt	-1%	nt	nt
Cc1ccccc1-c1cncnc1NCc1cccs1	9%	1%	i	-2%	25µM*	-8%
COc1ccccc1NC(=O)c1cc2ccc(O)cc2o/c1=N\O	8%	-3%	i	-3%	32µM*	-5%
CCNCCNC(=O)c1c(O)c2ccccc2n(CC)c1=O	-3%	2%	i	2%	0%	-1%
COc1cc2nc(N3CC=[N+](C(=O)c4ccco4)CC3)nc(N)c2cc1OC	1%	1%	i	-2%	-15%	4%
COc1ccc(-c2cc(C(=O)N/N=C/c3ccc(O)cc3)[nH]n2)cc1	nt	1%	nt	-1%	nt	nt
